# From PubChem BioAssay (NCATS)
# “And” between values parts separate entries of the source, which are not always exact repeats. Equal entries are not always repeated. Results filed as inconclusive are left out. The source made the active and inactive calls. Unless noted, calls follow the shape of the dose curve; as a rule, active = well fitted curve in the direction sought with a large enough effect; inconclusive = small, poorly fitted or top-dose-only effect, or another doubt; inactive = no such curve, though single readings can be large; an effect the other way counts as inactive or inconclusive.
# Experiments:
# [1] = P-glycoprotein substrates identified in KB-3-1 adenocarcinoma cell line, qHTS therapeutic library screen (AID 1346986); also: nearly all actives have a fitted effect of over 60% in size;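 also: potency is read from the fitted curve at half-maximal effect; potency is for cytotoxicity meaning loss of cell viability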
# Summary of the method: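 KB-3-1 parental cells and P-gp-overexpressing KB-8-5-11 (colchicine omitted during assay) plated at 500 cells/well, dosed in dose-response, incubated 72 h at 37 degree C. CellTiter-Glo luminescence read; KB-8-5-11 also tested with tariquidar.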
# [2] = qHTS to identify inhibitors of the type 1 interferon - major histocompatibility complex class I in skeletal muscle: primary screen against the NCATS Mechanism Interrogation Plate v5.0 (MIPE) Libary (AID 1347411); also: nearly all actives have a fitted effect of over 65% in size; also: potency is read from the fitted curve at half-maximal effect;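 as to activity change, negative = inhibition: plate controls were vehicle for no effect and reference inhibitor for full effect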
# Summary of the method: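 Immortalized human C25cl48 myoblasts with HiBit knocked into endogenous HLA-B*08:01 were stimulated with 4.0 ng/ml IFN-beta and exposed to compounds (11-point 1:3 titration, top 46 uM final) for 24 hrs at 37 C; HiBiT lytic luminescence measured.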
# [3] = test system: Zika virus NS2B-NS3 protease; assay: Primary screen GU AMC qHTS for Zika virus inhibitors (AID 1347154);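 also: 0% = no-inhibitor control and -100% = no-enzyme control; nearly all actives have a fitted effect of over 70% in size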
# Summary of the method: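 Unlinked Zika NS2B hydrophilic domain/NS3 protease domain noncovalent complex (25 nM final) in 10 mM Tris-HCl pH 8.0, 0.01% Tween 20, with AMC peptide substrate. Fluorescence (ex 340, em 450 nm) change over 15 min, room temperature; percent inhibition fitted to 4-parameter Hill equation.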
# [4] = Primary qHTS for small molecule stabilizers of the endoplasmic reticulum resident proteome: Secreted ER Calcium Modulated Protein (SERCaMP) assay (AID 1508630); also: % is scaled to controls: 0 for no effect and ±100 for the full control effect
# Summary of the method: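 GLuc-SERCaMP-expressing SH-SY5Y cells, pretreated 16 h with compound, are challenged with thapsigargin to empty ER calcium stores; after 4 h, coelenterazine is added directly to the medium and luminescence is imaged.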
# [5] = molecular target: Catechol O-methyltransferase (Homo sapiens) (UniProt P21964); assay: Confirmatory Screen for Target Class Profiling of Small Molecule Inhibitors of Methyltransferases (AID 1745852; calls by dose curve; also: potency is read from the fitted curve at half-maximal effect); conditions: MTase-Glo luminescence, SAH detection, recombinant enzyme; measured here: COMT max response; stronger effect = lower value
# Chain of Catechol O-methyltransferase (Homo sapiens) (P21964 whole entry, looked up): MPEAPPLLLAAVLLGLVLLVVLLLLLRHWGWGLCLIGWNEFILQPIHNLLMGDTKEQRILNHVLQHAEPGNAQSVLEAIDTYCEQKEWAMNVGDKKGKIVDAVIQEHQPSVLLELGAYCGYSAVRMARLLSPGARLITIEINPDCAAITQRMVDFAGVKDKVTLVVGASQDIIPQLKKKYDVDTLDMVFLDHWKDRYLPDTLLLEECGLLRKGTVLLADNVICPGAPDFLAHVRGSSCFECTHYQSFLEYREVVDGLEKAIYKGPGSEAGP
# [6] = molecular target: Guanidinoacetate N-methyltransferase (Homo sapiens) (UniProt Q14353); assay: as above; conditions: activity change, negative = inhibition: at 57.3 µM (top of the series) unless noted
# [7] = molecular target: Nicotinamide N-methyltransferase (Homo sapiens) (UniProt P40261); assay: as above; conditions: MTase-Glo luminescence, SAH detection, recombinant enzyme; measured here: NNMT max response; stronger effect = lower value
# Chain of Nicotinamide N-methyltransferase (Homo sapiens) (P40261 whole entry, looked up): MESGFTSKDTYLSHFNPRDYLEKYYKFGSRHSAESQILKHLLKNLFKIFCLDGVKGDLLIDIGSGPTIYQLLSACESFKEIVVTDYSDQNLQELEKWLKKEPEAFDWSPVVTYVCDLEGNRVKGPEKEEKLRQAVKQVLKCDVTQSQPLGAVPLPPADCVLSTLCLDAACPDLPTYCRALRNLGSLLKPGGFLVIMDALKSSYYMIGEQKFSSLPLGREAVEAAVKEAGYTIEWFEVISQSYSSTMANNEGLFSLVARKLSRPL
# [8] = molecular target: Phenylethanolamine N-methyltransferase (Homo sapiens) (UniProt P11086); assay: as above; conditions: MTase-Glo luminescence, SAH detection, recombinant enzyme; measured here: PNMT max response; stronger effect = lower value
# Chain of Phenylethanolamine N-methyltransferase (Homo sapiens) (P11086 whole entry, looked up): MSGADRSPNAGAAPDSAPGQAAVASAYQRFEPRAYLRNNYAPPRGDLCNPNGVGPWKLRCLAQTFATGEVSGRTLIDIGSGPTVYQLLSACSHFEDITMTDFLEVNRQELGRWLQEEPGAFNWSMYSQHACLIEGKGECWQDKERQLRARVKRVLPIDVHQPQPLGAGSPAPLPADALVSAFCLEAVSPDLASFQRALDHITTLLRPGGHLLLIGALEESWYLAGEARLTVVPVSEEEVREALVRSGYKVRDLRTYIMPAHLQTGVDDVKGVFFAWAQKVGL
# [9] = qHTS assay to identify inhibitors of the type 1 interferon - major histocompatibility complex class I in skeletal muscle: Counter screen cell viability and HiBit confirmation (AID 1347412); conditions: iHSKM muscle cells + IFN-b, HiBiT or CellTiter-Glo, 24 h; for Potency: HiBiT; for activity change, negative = inhibition: Viability, at 45.9 µM (top of the series); also: potency is read from the fitted curve at half-maximal effect; as to activity change, negative = inhibition: % is scaled to controls: 0 for no effect and ±100 for the full control effect; as to all read-outs here: nearly all actives have a fitted effect of over 60% in size
# Summary of the method: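 Luminescence read-out: Nano-Glo HiBiT lytic signal from C-terminally HiBiT-tagged HLA-B in CRISPR-edited human myoblasts, plus CellTiter Glo ATP as viability counter screen. IFN-beta 4.0 ng/ml; 24 hrs treatment at 37 C, 5% CO2.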
# [10] = molecular target: Luciferin 4-monooxygenase (Photinus pyralis) (UniProt P08659); assay: Biochemical firefly luciferase enzyme assay for NPC (AID 624030);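 also: purified P. pyralis luciferase at 10 nM with luciferin and ATP substrate; 0% = DMSO and -100% = full luciferase inhibition by PTC124 control; nearly all actives have a fitted effect of over 70% in size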
# Chain of Luciferin 4-monooxygenase (Photinus pyralis) (P08659 whole entry, looked up): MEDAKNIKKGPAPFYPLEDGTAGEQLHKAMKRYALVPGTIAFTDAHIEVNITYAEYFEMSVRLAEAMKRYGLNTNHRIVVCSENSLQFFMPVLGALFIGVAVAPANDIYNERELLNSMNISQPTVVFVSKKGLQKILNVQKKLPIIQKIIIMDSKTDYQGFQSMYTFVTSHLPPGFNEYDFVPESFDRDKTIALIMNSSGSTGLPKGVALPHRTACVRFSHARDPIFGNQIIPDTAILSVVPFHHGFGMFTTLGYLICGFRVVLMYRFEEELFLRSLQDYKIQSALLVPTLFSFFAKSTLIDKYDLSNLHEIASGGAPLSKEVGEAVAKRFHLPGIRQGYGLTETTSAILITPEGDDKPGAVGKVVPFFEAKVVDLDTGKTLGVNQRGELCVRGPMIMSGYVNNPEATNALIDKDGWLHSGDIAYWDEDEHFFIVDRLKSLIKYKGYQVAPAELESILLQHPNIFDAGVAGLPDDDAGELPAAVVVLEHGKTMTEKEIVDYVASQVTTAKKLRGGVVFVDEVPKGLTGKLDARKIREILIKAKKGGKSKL
# Summary of the method: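 Counter-screen for direct inhibition of the luciferase enzyme by approved-drug library compounds, run at 10 nM enzyme in 50 mM Tris acetate (final). Luminescence was read within 5 min of enzyme-buffer addition and normalized to PTC124 versus DMSO (0%).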
# [11] = qHTS Assay for Identifying Gametocytocidal Compounds (AID 743244); also: potency is read from the fitted curve at half-maximal effect;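 as to max response: % is scaled to controls: 0 for no effect and ±100 for the full control effect; actives lower the fluorescent signal which means gametocytes are killed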; conditions: P. falciparum 3D7 stage III-V gametocytes, alamarBlue, 72 h; max response: stronger effect = lower value
# Summary of the method: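 Stage III-V P. falciparum 3D7 gametocytes, 20,000 per well, were exposed to compounds for 72 h at 37C, 5% CO2. AlamarBlue was then added for 24 h and viability was read as fluorescence at Ex 525/Em 598 nm.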
# [12] = Drug repurposing screens with cells derived from glioblastoma tumor samples (AID 1345199); conditions: GBM patient neurospheres viability, ATP luminescence, 48 h; also: nearly all actives have a fitted effect of over 40% in size; also: potency is read from the fitted curve at half-maximal effect; as to activity, negative = cell killing: % is scaled to controls: 0 for no effect and ±100 for the full control effect
# Summary of the method: (§1)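 Four patient lines of CD133+ GBM neurospheres were screened at several concentrations; hits were retested in those lines plus three slower-growing GBM lines, using 48-hour treatment and ATP-based viability.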
# astro = assay: as above; conditions: viability, ATP luminescence, 48 h; series mostly up to 45.9 µM
# Summary of the method: as §1
# [13] = molecular target: Cytochrome P450 2D6 (Homo sapiens) (UniProt P10635); assay: Cytochrome P450 family 2 subfamily D member 6 (CYP2D6) small molecule antagonists: luciferase biochemical (cell-free) qHTS assay (AID 1645840; active = well fitted curve in the direction sought with a large enough effect in the repeat runs; an effect the other way counts as inactive or inconclusive; also: potency is read from the fitted curve at half-maximal effect; nearly all actives have a fitted effect of over 55% in size)
# Chain of Cytochrome P450 2D6 (Homo sapiens) (P10635 whole entry, looked up): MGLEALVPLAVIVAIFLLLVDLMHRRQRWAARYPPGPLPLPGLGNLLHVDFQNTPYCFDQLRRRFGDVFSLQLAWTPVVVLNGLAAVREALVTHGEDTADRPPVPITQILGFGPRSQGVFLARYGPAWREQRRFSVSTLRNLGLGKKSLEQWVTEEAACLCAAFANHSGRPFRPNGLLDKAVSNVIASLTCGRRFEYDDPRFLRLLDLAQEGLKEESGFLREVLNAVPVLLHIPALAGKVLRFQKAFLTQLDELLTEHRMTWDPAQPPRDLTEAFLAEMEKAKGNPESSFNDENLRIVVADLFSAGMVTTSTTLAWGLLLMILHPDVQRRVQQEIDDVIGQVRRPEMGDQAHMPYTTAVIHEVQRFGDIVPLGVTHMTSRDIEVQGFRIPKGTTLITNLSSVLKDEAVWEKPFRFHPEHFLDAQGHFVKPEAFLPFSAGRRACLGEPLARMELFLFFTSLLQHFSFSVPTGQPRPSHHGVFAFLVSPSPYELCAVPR
# Summary of the method: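 P450-Glo luminescent screen: recombinant CYP2D6 enzyme–proluciferin substrate mix preincubated with compound 10 min at room temperature, then NADPH regeneration added for 1 h at room temperature. Detection reagent added for 20 min; luciferin light read as relative luminescence units.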
# [14] = molecular target: Cytochrome P450 2C9 (Homo sapiens) (UniProt P11712); assay: Cytochrome P450 family 2 subfamily C member 9 (CYP2C9) small molecule antagonists: luciferase biochemical (cell-free) qHTS assay (AID 1645842; active = well fitted curve in the direction sought with a large enough effect in the repeat runs; an effect the other way counts as inactive or inconclusive; also: % is scaled to controls: 0 for no effect and ±100 for the full control effect; nearly all actives have a fitted effect of over 55% in size)
# Chain of Cytochrome P450 2C9 (Homo sapiens) (P11712 whole entry, looked up): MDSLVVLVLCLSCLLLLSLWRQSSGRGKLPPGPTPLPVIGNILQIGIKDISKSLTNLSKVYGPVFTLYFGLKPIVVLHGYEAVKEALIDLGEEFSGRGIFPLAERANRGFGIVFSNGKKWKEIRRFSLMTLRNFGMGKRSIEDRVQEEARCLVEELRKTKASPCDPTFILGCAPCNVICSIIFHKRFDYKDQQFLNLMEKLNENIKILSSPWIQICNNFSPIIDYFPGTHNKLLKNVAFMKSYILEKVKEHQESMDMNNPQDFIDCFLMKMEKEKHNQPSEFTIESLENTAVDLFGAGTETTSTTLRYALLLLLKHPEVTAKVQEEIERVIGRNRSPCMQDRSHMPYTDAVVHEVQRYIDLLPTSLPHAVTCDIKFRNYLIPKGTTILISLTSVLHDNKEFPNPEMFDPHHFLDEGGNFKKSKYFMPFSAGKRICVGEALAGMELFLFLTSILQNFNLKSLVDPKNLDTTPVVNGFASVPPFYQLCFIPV
# Summary of the method: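 Luminescence, after 20 min with luciferin detection reagent, reflected CYP2C9 turnover during a 1 h NADPH-driven reaction at 37C. Enzyme-substrate mix contained 0.4% bovine serum albumin and was preincubated with compound 10 min at room temperature.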
# [15] = at 45.9 µM (top of the series), tumour line D
# [16] = at 46.1 µM (top of the series), tumour line C
structure (smiles),measurement,setting,value
CC(C)C(N)C(=O)OCC(CO)OCn1cnc2c(=O)[nH]c(N)nc21 (stereo unspecified),Potency,[1],inactive
same,Potency,[2],inactive
Nc1ncnc2c1c(I)cn2C1OC(CO)C(O)C1O (stereo unspecified),Potency,[1],3.26 µM (active)
same,Potency,[3],inactive
same,Potency,[4],inactive
same,activity,[5],-96.2%
same,Potency,[6],12.1 µM (active)
same,activity,[7],-88.4%
same,activity,[8],-97.6%
COc1cc(F)ccc1-c1ncnc(Nc2cccc(CS(C)(=N)=O)c2)n1 (stereo unspecified),Potency,[1],1.46 µM (active)
same,Potency,[2],2.34 µM (active)
same,Potency,[9],0.991 µM (active)
same,"activity change, negative = inhibition",[9],-16.3% (inactive)
CN1C/C=C/CCOc2cccc(c2)-c2ccnc(n2)Nc2cccc(c2)C1,Potency,[1],0.092 µM (active)
same,Potency,[2],0.165 µM (active)
same,Potency,[9],0.111 µM (active)
same,"activity change, negative = inhibition",[9],-20% (inactive)
COC(=O)[C@]12CCC(C)(C)C[C@@H]1[C@@H]1C(=O)C=C3[C@]4(C)C=C(C#N)C(=O)C(C)(C)[C@@H]4CC[C@@]3(C)[C@]1(C)CC2,Potency,[1],1.46 µM (active)
CCCCCCCCCCCCCCCCSCC(COC)COP(=O)([O-])OCC[N+](C)(C)C (stereo unspecified),Potency,[10],inactive
same,max response,[11],-10.5% (inactive)
same,"activity, negative = cell killing",[12]; [15],-10.7% (inactive)
same,"activity, negative = cell killing",[12]; [16],5.78% (inactive)
same,Potency,[12]; tumour line A,22.4 µM (active)
same,Potency,astro,inactive
C=CC(=O)Nc1cccc(C)c1Nc1ncc2cc(-c3c(Cl)c(OC)cc(OC)c3Cl)ccc2n1,Potency,[1],14.6 µM (active)
same,Potency,[2],11.7 µM (active)
same,Potency,[9],15.7 µM (active)
same,"activity change, negative = inhibition",[9],1.08% (inactive)
CCC(=O)O[C@H]1CC[C@H]2[C@@H]3CCc4cc(O)ccc4[C@H]3CC[C@]12C,max response,[11],3.09% (inactive)
same,Potency,astro,12.6 µM (active)
C#Cc1cccc(Nc2ncnc3cc(OC)c(OC)cc23)c1,Potency,[1],5.17 µM (active)
same,Potency,[3],inactive
CN(C)Cc1cccc(N=C(c2ccccc2)c2c(O)[nH]c3cc(C(N)=O)ccc23)c1,Potency,[1],inactive
same,Potency,[2],inactive
C[C@@H]1N=C(N)NC(N(C)C)=N1,Potency,[1],inactive
same,Potency,[2],inactive
CCCCCCCC[N+](C)(C)CCCCCCCC,Potency,[10],inactive
same,Potency,[11],7.94 µM (active) and 8.91 µM (active)
same,Potency,[13],0.674 µM (active)
same,Potency,[14],inactive
same,Potency,astro,20 µM (active) and 12.6 µM (active)
CC[C@@]1(O)C[C@H](O[C@H]2C[C@H](N(C)C)[C@H](O[C@H]3C[C@H](O)[C@H](O[C@H]4CCC(=O)[C@H](C)O4)[C@H](C)O3)[C@H](C)O2)c2c(cc3c(c2O)C(=O)c2c(O)cccc2C3=O)[C@H]1C(=O)OC,Potency,[11],112 nM (active)
same,Potency,astro,0.447 µM (active)
Cn1cc(C2=C(c3cn(CCCSC(=N)N)c4ccccc34)C(=O)NC2=O)c2ccccc21,Potency,[1],5.17 µM (active)
same,Potency,[3],inactive
same,Potency,[4],inactive
N[C@@H](C(=O)N[C@@H]1C(=O)N2C(C(=O)O)=C(CSc3cn[nH]n3)CS[C@H]12)c1ccc(O)cc1,max response,[11],-0.063% (inactive)
same,"activity, negative = cell killing","[12]; at 45.9 µM (top of the series), tumour line B",-1.12% (inactive)
same,"activity, negative = cell killing",[12]; [15],-13.1% (inactive)
same,"activity, negative = cell killing",[12]; [16],10.5% (inactive)
same,Potency,astro,inactive
